Source: PubChem BioAssay AID743279 (National Center for Advancing Translational Sciences (NCATS), 2014)
Among all 360,000 compounds or so, about 17,000 (4.7%) were called active. Inconclusive results (about 5%) are left out. The sample holds actives, similar compounds and a random draw of the others, so the mix is not that of the screen. Rule as the data show it: active = activity change below about -50%; inconclusive = mostly about -30% to -49%; inactive = weaker than that.

Test: qHTS for Inhibitors of Inflammasome Signaling: IL-1-beta AlphaLISA Primary Screen
Conditions: THP-1 LPS/ATP IL-1B secretion, 16 h; at 57.5 µM, hits give low values
Summary of the method: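 Secreted IL-1B measured by AlphaLISA bead assay after 16 h compound exposure of THP-1 cells; compounds (final up to 57.5 uM) added 1 h before LPS (250 ng/mL) and ATP (1.25 mM) stimulation; lower signal means less secretion.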
% is scaled to controls: 0 for no effect and ±100 for the full control effect.

Activity change, active:
O=C(c1ccccc1)N1CCC(CC2CC(c3ccc(Cl)cc3)=NO2)(C(=O)NCC2CCCCC2)CC1 (stereo unspecified) -55.1%, CN1CCN(Cc2c(O)ccc3c2oc(=O)c2ccccc23)CC1 -65.7%, COc1ccc(-c2nc3cnccn3c2NC(C)(C)CC(C)(C)C)cc1O -71.3%, O=C(CSc1cccc2cccnc12)N/N=C/c1cccnc1 -96.5%, COc1ccc(-c2oc3ncn(Cc4ccco4)c(=N)c3c2-c2ccc(OC)cc2)cc1 -65.2%, COc1cccc(CNc2nc(C(F)(F)F)nc3ccccc23)c1 -81.4%, Cc1nc2c(OCc3ccc(Cl)cc3)cccn2c1N(C)Cc1cccs1 -66.3%, CCCCCCCCNS(=O)(=O)CCNC1CCCCC1 -65.1%, C=CC(=O)Nc1ccc(Nc2ccnc(Nc3ccc(N4CCN(C)CC4)cc3)n2)cc1 -83.2%, CCN1CCN(c2sc(S(C)(=O)=O)nc2S(=O)(=O)c2ccc(Cl)cc2)CC1 -97.8%, Clc1ccc(-c2cc(C3CCNCC3)[nH]n2)c(Cl)c1 -79.9%, COc1cc(/C=C2\Oc3ccc(C#Cc4ccc(O)cc4)cc3C2=O)cc(OC)c1 -79.1%, Cc1c(CN2CC[C@@H](N3CCN(c4ccccn4)CC3)[C@H](O)C2)[nH]c2ccc(F)cc12 -50.8%, Cc1ccc(C(NC(=O)C2CCN(CCOc3ccc(Cl)cc3Cl)CC2)c2ccccn2)cc1 (stereo unspecified) -68.4%, COc1cccc(C(=O)Nc2ccc(N3CCN(C(=O)c4ccco4)CC3)cc2)c1 -73.8%, CC(=O)c1ccc(-c2cnc3c(NC=O)cc(-c4cccc(NS(C)(=O)=O)c4)cn23)cc1 -68.2%, COc1ccc(Nc2cc(Sc3ccc(OC)cc3)ncn2)cc1 -73.2%

Activity change, inactive:
O=C1CCC(=O)N1CCC(=O)N(C(=O)NC1CCCCC1)C1CCCCC1 -5.97%, CN(c1ccccc1)S(=O)(=O)c1ccc(C(=O)NCc2cccnc2)cc1 12%, CCOC(=O)C1=CCC(c2ccc(F)cc2)N(S(=O)(=O)c2ccc(C)cc2)C1 (stereo unspecified) 30.7%, CCCNC(=O)C1CC(=O)N(c2ccc(OCc3ccccc3)cc2)C1 (stereo unspecified) 18%, CCOc1ccc(C(=O)Nc2c3c(nn2-c2ccccc2)CS(=O)(=O)C3)cc1 12.2%, Cc1cccc(CN2CCN(C3CN(Cc4ccccc4)S(=O)(=O)C3)CC2)c1 (stereo unspecified) 5.62%, CCOC(=O)CSc1nc(N2CCOCC2)c2c(c1C#N)CC(C(C)C)OC2 (stereo unspecified) 56.1%, Cc1ccc(-c2c(C)n([O-])c3c([n+]2=O)CCC3)cc1 12.3%, C=CCc1ccccc1OCC(O)CN1CCN(CCO)CC1 (stereo unspecified) 9.73%, CCCCOc1ccc(NC(=O)CSCC(=O)OCC)cc1 -3.32%, Nc1cc(C(=O)N2CCN(c3ccccc3Cl)CC2)ccc1N1CC2CC(C1)c1cccc(=O)n1C2 (stereo unspecified) 14.2%, COc1ccc(S(=O)(=O)N2CCOCC2)cc1NC(=O)COc1ccccc1 6.58%, COc1ccc(Cl)cc1C(=O)NNC(=O)c1nc2nc(C)cc(C)n2n1 27%, COc1ncnc2c1ncn2CCCNCCN1CCOCC1 44.5%, CCCCCCn1c(=O)n2n(c1=O)C[C@]1(OC(=O)NCc3ccc(OC)c(OC)c3)CN(S(=O)(=O)c3ccc(C)cc3)C[C@]1(O)C2 -2.71%, Cc1[nH]c2ccccc2c1C(=O)CSCC(=O)O 10.6%, Cc1ccc(C)c(-n2c(SCC(=O)O)nc3sc4c(c3c2=O)CCCC4)c1 0.0998%, c1ccc(CNCc2ccc(CNCc3ccccc3)cc2)cc1 -20.3%, NC(CSC(c1ccccc1)(c1ccccc1)c1ccc(-c2ccccc2)cc1)C(=O)O (stereo unspecified) 1.83%, CCOC(=O)N1CCN(C(=O)CNC(=O)Cc2ccc(Cl)cc2)CC1 -0.466%, COC(=O)[C@@]12C[C@@H](CC(=O)N3CCCCC3)C(=O)N(Cc3ccc4c(c3)OCO4)C1=CCC(C)(C)C2 -13.6%, C/C(=C\C(=O)c1cccnc1)Nc1ccc(C)c(C)c1 -17.1%, COc1ccc(-c2cc3ncccc3cn2)cc1 15.7%, N#Cc1cccc(NC(=O)CN2CCCCCC2)c1 -4.14%, CC1(C(=O)NS(=O)(=O)c2ccccc2)CCN1C(=O)C/C=C/c1ccccc1 (stereo unspecified) -5.77%, COc1ccccc1-n1cnc2cc(NS(=O)(=O)c3ccccc3)ccc21 -2.81%, COc1cccc2c(=O)n(CC(=O)N3CCCCCC3)ccc12 -3.57%, COc1ccc(CC(=O)NC(C)c2ccc(Cl)c(Cl)c2)cc1S(=O)(=O)N1CCOCC1 (stereo unspecified) -9.07%, COc1cc(C2C(C#N)=C(N)Oc3n[nH]c(-c4ccccn4)c32)cc(OC)c1OC (stereo unspecified) 1.38%, COc1cc(CNc2ncnc3c2ncn3[C@H]2CN(Cc3cccs3)C[C@@H](CO)O2)cc(OC)c1OC 0.705%, C[C@H](CO)N1C[C@H](C)[C@H](CN(C)C(=O)Nc2ccc3c(c2)OCO3)Oc2ncc(Br)cc2C1=O -12.4%, CCc1nc2ccc(C(=O)NC3CCN(Cc4ccccc4)CC3)cn2c1N(CC)CCOC -7.01%, CCCOC1CCCN(C(=O)c2cc(COc3cncc(Cl)c3)on2)C1 (stereo unspecified) 0%, Cc1ccc(COc2ccc(C(=O)NN)cc2)cc1 -17.7%, CCOc1cc(/C=N/NC(=O)c2c(C)nc3ccc(Cl)cn23)ccc1O 11.7%, O=C(COc1ccc(Br)cc1)OCC(=O)c1ccc[nH]1 -7.68%, O=C(NCc1ccccc1)c1onc(CSc2ccncc2)c1C(=O)NCc1ccccc1 39.9%, O=C(CC1NCCc2ccccc21)Nc1cccc(Cl)c1 (stereo unspecified) -29.8%, CCC1CCCCN1C(=O)CSc1nc2c(c(=O)n(C)c(=O)n2C)n1C (stereo unspecified) 2.3%, COc1ccc(NC(=O)CCCOc2ccc(C(C)=O)cc2)cc1S(=O)(=O)N1CCCCC1 5.4%, COc1ccc(CN2C(=O)C(CC(=O)NCCN3CCOCC3)CC(C(=O)N(C(C)C)C(C)C)=C2C)cc1 (stereo unspecified) 15.9%, COc1ccc(NC(=S)Nc2ccc(S(N)(=O)=O)cc2)c(C)c1 -12.2%, CC1=C(C(=O)Nc2cccc(C(=O)NCC(C)c3ccccc3)c2)SCCO1 (stereo unspecified) 24.1%, CCOc1cc(/C=N/NC(=O)c2ccncc2)cc(Br)c1O -14.1%, Cn1c(-c2ccccc2)c[n+]2c1CCCCC2 -10.2%, Cc1[nH]c2ccccc2c1C(=O)C(=O)NCc1nnnn1-c1cccc(F)c1 10.9%, COc1ccc(C(=O)NCc2ccc(Cl)cc2)cc1S(=O)(=O)N1CCCC1 -19.3%, O=C(Nc1nnc(S(=O)(=O)N2CCCCCC2)s1)c1cccc(Br)c1 -9.2%, N#Cc1ccc(/C=C2\CCn3c2nc2cc(C(=O)O)ccc2c3=O)cc1 -13.5%, O=C(O)c1cccc2c1C(=O)N(C1CCCC1)C2 -1.11%, Cc1ccc(CN(C)C[C@@H]2OCc3cnnn3CCCC(=O)N([C@@H](C)CO)C[C@H]2C)cc1 13.2%, O=C(Cc1ccc(-c2ccccc2)cc1)NC(c1ccccc1)c1ccccc1 18.8%, O=C(/C=C/[C@H]1O[C@@H](n2ccc(=O)[nH]c2=O)[C@H](O)[C@@H]1O)NCc1ccccn1 21.7%, CC1(C(=O)NCc2ccc3c(c2)OCO3)CCN1C(=O)Cc1cccs1 (stereo unspecified) -5.2%, Cc1nn(-c2ccccc2)c2c1C(=O)NC(=O)C(C)(C)C2 -17.4%, COCCCN1C(=O)C(CC(=O)NCc2cccs2)CC(C(=O)N2CCOCC2)=C1C (stereo unspecified) -1.75%, C[C@@H]1CN([C@@H](C)CO)C(=O)c2cc(Br)cnc2O[C@@H]1CN(C)C(=O)C1CCCCC1 -1.93%, C/C=C/c1ccc(OCCOc2ccc(C=O)cc2OC)c(OC)c1 3.9%, CCCCCNC(=O)C(c1ccc(OC)cc1)n1c(=O)c(-c2ccccc2)nc2ccccc21 (stereo unspecified) -10.4%, CC(C(=O)NCCc1ccc(S(N)(=O)=O)cc1)N1C(=O)CC(C)(C)Sc2ccccc21 (stereo unspecified) 25.8%, COc1ccc(N=C2C=CC(=O)O2)cc1 4.16%, Cc1n[nH]c(=O)c2c(NC(=O)CSc3ccccc3F)oc(C)c12 -0.579%, CCN(CC)CCCN=C(N)N -17.5%, O=C(c1ccc2c(c1)C(=O)N(Cc1ccncc1)C2=O)N1CCN(S(=O)(=O)c2ccc(OC(F)(F)F)cc2)CC1 8.07%, COc1ccc(CCNC(=O)CN(c2ccccc2)S(=O)(=O)c2ccccc2)cc1 15.3%, Cc1cn(C2CC(O)C(CO)O2)c(=O)n(CCCc2ccccc2)c1=O (stereo unspecified) 0%, O=C1CC(C(=O)O)NC(=S)N1 (stereo unspecified) 3.02%, CCN1CCN(C(=O)CSc2ccc(C)cc2)CC1 -5.59%, CCOC(=O)C1=CC[C@@H](c2ccccc2)N(S(=O)(=O)c2ccc(C)cc2)[C@H]1c1ccc(CC)cc1 52.6%
